Drawing on PubChem BioAssay (Tox21), this text covers Potency and outcome for seven compounds.

Values joined by “and” are separate entries in the source; they are usually repeats but may differ in a detail not shown here. Identical values can stand only once. Results filed as inconclusive are left out. Active and inactive are the calls of the source. Unless noted, the call rests on the fitted dose curve; in most records, active means well fitted curve in the direction sought with a large enough effect in the repeat runs; inconclusive means weak or mixed curves; inactive means no such curve, though single readings can be large; an effect the other way counts as inactive or inconclusive.

The nature of experiment [1]: A CellTox Green Cytotoxicity Assay to monitor cytotoxicity in HEK293 cells - 32 hour (AID 1224881). Further: nearly all actives have a fitted effect of over 40% in size. In a few lines:
(§1)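 Homogeneous no-lysis format: HEK293 cell suspension mixed with CellTox Green reagent, seeded, incubated 5 h at 37 C/5% CO2, then dosed by pintool with compound in DMSO.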

The nature of experiment [2]: A CellTox Green Cytotoxicity Assay to monitor cytotoxicity in HepG2 cells - 0 hour (AID 1224882). Further: nearly all actives have a fitted effect of over 35% in size. Summed up: (§2)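 Fluorescent DNA-binding dye, 600 HepG2 cells/well, 5 h preincubation then compound in DMSO; same plates read at 0–40 h, 37 C.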
A short description of experiment [3]: A CellTox Green Cytotoxicity Assay to monitor cytotoxicity in HepG2 cells - 32 hour (AID 1224883). Further: nearly all actives have a fitted effect of over 50% in size. In a few lines:
as §2

The nature of experiment [4]: A CellTox Green Cytotoxicity Assay to monitor cytotoxicity in HEK293 cells - 8 hour (AID 1224884). Further: nearly all actives have a fitted effect of over 35% in size. In a few lines:
as §1

Experiment [5] can be described thus: qHTS RealTime-Glo MT Cell Viability Assay in HepG2 cells - 16 hour (AID 1224885). Further: nearly all actives have a fitted effect of over 50% in size. Summed up: (§3)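 Compound treatment began 5 h after plating HepG2 cells (600/well) with NanoLuc luciferase and prosubstrate. Plates stayed at 37 C for 40 h; luminescence was captured at six time points, 0 h through 40 h.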
Experiment [6] is described as follows: qHTS RealTime-Glo MT Cell Viability Assay in HEK293 cells - 8 hour (AID 1224887). Further: top concentration of the series differs between compounds; nearly all actives have a fitted effect of over 50% in size. Summed up: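 Measured as luminescence from the same continuously cultured HEK293 wells at successive time points (0, 8, 16, 24, 32, 40 h) after compound addition. Reagent present from seeding; dosing at 5 h; incubation 37 C.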
(Quantitative high-throughput screening tests each substance at several concentrations.)

Experiment [7] in a line: A CellTox Green Cytotoxicity Assay to monitor cytotoxicity in HEK293 cells - 16 hour (AID 1224888). Further: nearly all actives have a fitted effect of over 35% in size. In a few lines:
as §1

Experiment [8] in a line: qHTS RealTime-Glo MT Cell Viability Assay in HepG2 cells - 0 hour (AID 1224889). Further: nearly all actives have a fitted effect of over 50% in size. In a few lines:
as §3

A short description of experiment [9]: A CellTox Green Cytotoxicity Assay to monitor cytotoxicity in HepG2 cells - 8 hour (AID 1224890). Further: nearly all actives have a fitted effect of over 45% in size. Summed up: as §2
A short description of experiment [10]: qHTS assay to identify small molecule antagonists of the estrogen receptor alpha (ER-alpha) signaling pathway using the BG1 cell line in the presence of 0.1 nM 17-beta-estradiol - cell viability counter screen (AID 1259241). Further: nearly all actives have a fitted effect of over 40% in size. Summed up: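 CellTiter-Fluor read (30 min, 37C) on ER-alpha/ERE-luc VM7Luc4E2 cells; 22 hr compound treatment; agonist 0.1 nM E2 final; same-well multiplex.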

The nature of experiment [11]: qHTS assay to identify small molecule antagonists of the androgen receptor (AR) signaling pathway using the MDA cell line in the presence of 0.5 nM R1881 - cell viability counter screen (AID 1259242). Further: nearly all actives have a fitted effect of over 45% in size. In a few lines:
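Human breast carcinoma MDA-kb2 cells, cultured without CO2, receive compounds alongside 0.5 nM (final) R1881 agonist. After 16 hr at 37C, viability is taken as live-cell protease signal.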

Experiment [12] in a line: qHTS assay to identify small molecule HDAC inhibitors (AID 1259364).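 Further: wild-type HCT-116 cells with endogenous class I/II HDAC activity; top concentration of the series differs between compounds; nearly all actives have a fitted effect of over 45% in size.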 Summed up:
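After a 2 hr compound incubation (37C, 5% CO2), HCT-116 cells seeded at 1,500/well the day before received HDAC-Glo reagent; signal read as luminescence after 30 min at room temperature.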

Experiment [13] in a line: qHTS assay to identify small molecule HDAC inhibitors - cell viability counter screen (AID 1259365). Summed up:
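To flag cytotoxic hits, 1,500 wild-type HCT-116 cells per well, plated the day before, receive test compounds for 2hr at 37 C before CellTiter-Glo reagent and a luminescence read.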

Experiment [14] in a line: qHTS assay to identify small molecule agonists of the sonic hedgehog signaling (Shh) pathway - cell viability counter screen (AID 1259366). Further: nearly all actives have a fitted effect of over 50% in size. Summed up: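 Fluorescence from CellTiter-Fluor reports live cells in this counter screen. NIH/3T3-derived Gli1-Luc reporter cells receive test compounds for 24hr at 37C; reagent goes in at 23hr.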
The nature of experiment [15]: qHTS assay to identify small molecule antagonists of the sonic hedgehog signaling (Shh) pathway - cell viability counter screen (AID 1259367). Further: nearly all actives have a fitted effect of over 55% in size. Summed up: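 Cytotoxicity was assessed in parallel with Shh reporter activity by measuring live-cell protease fluorescence (CellTiter-Fluor) in NIH/3T3 cells stably carrying Gli1-Luc, treated with compound under conditioned medium stimulation for 23 hr plus 1 hr reagent incubation.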

The nature of experiment [16]: qHTS assay to identify small molecule agonists of the sonic hedgehog signaling (Shh) pathway (AID 1259368; calls by dose curve;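 further: NIH/3T3-derived 3T3Gli1-Luc cells carrying a stable Gli1-driven firefly luciferase reporter; series mostly up to about 92 µM; nearly all actives have a fitted effect of over 15% in size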). In a few lines: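 Stable NIH/3T3 Gli1-Luc reporter clone; 24 hr cpd exposure after a 4 hr settling period; luminescence endpoint.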
For experiment [17], the target named is Androgen receptor (Homo sapiens) (UniProt P10275). Nature of the experiment: qHTS assay to identify small molecule antagonists of the androgen receptor (AR) signaling pathway using the MDA cell line in the presence of 0.5 nM R1881 (AID 1259243). Further: nearly all actives have a fitted effect of over 50% in size. Further: potency means the concentration at half of the fitted maximal effect. In a few lines: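 Cells: MDA-kb2 (MMTV-luc). Stimulus: 0.5 nM R1881. Time: 16 hr, 37C, no CO2. Detection: ONE-Glo luminescence after 30 min at RT.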

Experiment [18] is described as follows: qHTS assay to identify small molecule phospholipidosis (PLD) inducers (AID 1259344; active means well fitted curve in the direction sought with a large enough effect; an effect the other way counts as inactive or inconclusive). Summed up:
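Cells (HepG2, 900 per well) attach for 4 h, receive LipidTOX Red and compound together, incubate 24 h at 37 C, are fixed 30 min with paraformaldehyde/Hoechst, then imaged at one site per well.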

Experiment [19] addresses Estrogen receptor (Homo sapiens) (UniProt P03372). Nature of the experiment: qHTS assay to identify small molecule antagonists of the estrogen receptor alpha (ER-alpha) signaling pathway using the BG1 cell line in the presence of 0.1 nM 17-beta-estradiol (AID 1259244). Further: nearly all actives have a fitted effect of over 50% in size. In a few lines: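 Seeding of stripped-serum-adapted VM7Luc4E2 cells, 24 h attachment, compound transfer, then 0.1 nM final 17beta-estradiol; after 22 h incubation, ONE-Glo reagent and luminescence reading.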

Experiment [20] in a line: qHTS RealTime-Glo MT Cell Viability Assay in HEK293 cells - 24 hour (AID 1224886). Summed up: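 Quantitative high-throughput screen of the Tox21 10K library in HEK293: cells and RealTime-Glo reagents plated together, compound added at 5 h, luminescence monitored through 40 h at 37 C.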

Androgen receptor (Homo sapiens), sequence (P10275 whole entry, looked up): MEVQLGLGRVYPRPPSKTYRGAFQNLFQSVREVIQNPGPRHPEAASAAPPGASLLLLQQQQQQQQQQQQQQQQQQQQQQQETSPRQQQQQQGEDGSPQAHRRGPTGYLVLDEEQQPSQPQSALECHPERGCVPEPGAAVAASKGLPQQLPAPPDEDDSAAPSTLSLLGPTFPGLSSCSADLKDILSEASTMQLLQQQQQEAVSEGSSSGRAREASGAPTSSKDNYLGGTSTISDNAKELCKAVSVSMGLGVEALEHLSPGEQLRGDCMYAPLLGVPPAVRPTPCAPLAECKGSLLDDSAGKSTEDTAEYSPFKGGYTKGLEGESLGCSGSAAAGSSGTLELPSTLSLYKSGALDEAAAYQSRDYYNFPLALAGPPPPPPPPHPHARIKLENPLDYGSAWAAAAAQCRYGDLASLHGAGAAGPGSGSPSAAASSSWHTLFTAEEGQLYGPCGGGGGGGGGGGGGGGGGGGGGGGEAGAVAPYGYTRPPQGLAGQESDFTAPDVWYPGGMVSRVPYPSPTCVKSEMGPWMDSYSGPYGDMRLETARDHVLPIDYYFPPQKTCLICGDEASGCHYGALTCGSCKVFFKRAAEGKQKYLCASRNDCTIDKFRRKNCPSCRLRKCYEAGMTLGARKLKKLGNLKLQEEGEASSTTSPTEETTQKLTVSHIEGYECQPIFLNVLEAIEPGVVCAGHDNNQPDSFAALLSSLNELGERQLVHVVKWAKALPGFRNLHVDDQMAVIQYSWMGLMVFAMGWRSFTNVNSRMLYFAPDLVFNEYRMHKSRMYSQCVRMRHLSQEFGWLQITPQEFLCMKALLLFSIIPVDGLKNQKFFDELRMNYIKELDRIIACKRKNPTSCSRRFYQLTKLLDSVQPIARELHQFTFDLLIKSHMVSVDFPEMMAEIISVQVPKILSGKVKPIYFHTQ
Estrogen receptor (Homo sapiens), sequence (P03372 whole entry, looked up): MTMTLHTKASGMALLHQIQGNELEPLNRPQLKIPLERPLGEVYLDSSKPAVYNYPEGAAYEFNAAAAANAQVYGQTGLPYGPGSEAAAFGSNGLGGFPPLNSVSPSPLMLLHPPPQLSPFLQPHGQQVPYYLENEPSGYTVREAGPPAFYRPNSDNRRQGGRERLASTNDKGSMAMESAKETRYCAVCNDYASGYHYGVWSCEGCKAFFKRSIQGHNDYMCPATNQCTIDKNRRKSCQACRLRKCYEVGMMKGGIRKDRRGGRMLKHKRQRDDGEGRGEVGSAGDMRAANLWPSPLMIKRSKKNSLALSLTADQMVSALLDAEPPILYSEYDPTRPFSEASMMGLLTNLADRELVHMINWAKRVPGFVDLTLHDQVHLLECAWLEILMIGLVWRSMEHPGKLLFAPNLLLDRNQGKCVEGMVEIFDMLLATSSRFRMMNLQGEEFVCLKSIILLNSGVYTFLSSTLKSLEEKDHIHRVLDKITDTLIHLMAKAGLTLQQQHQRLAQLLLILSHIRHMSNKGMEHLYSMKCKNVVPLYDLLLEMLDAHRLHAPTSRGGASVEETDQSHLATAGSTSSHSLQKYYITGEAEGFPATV

For the compound `C=CCCCCCCCCCC`, the Potency result in experiment [1], in [2], in [3], in [4], in [5] and in experiment [6] was “inactive” in each case. Moreover, the Potency entry in [7], in experiment [8], in [9], in [10], in experiment [11] and in experiment [12] was “inactive” throughout. Further, the Potency entry in [14], in [15] and in experiment [16] was “inactive” in each case. Also, the result in [13] was inactive.
As to `CC[C@]12CCCN3CCc4c(n(c5ccccc45)[C@@](O)(C(=O)OC)C1)[C@@H]32`, the Potency result in experiment [1], in [2], in experiment [3], in [4], in experiment [5] and in experiment [6] was “inactive” throughout. For the same compound, the Potency entry in [7], in experiment [8], in experiment [9], in experiment [10], in [11] and in experiment [17] was “inactive” in each case. Besides, the Potency entry in [18], in experiment [12], in [14], in [15] and in experiment [16] was “inactive” each time. Moreover, the result in [13] was inactive.
For the compound `NCCOCCO`, the Potency entry in [1], in [2], in [3], in experiment [4], in experiment [5] and in experiment [7] was “inactive” throughout. The Potency result in experiment [8], in experiment [9], in experiment [10], in experiment [11], in experiment [19] and in experiment [12] was “inactive” in each case. Moreover, the Potency result in experiment [14] and in [16] was “inactive” throughout. The outcome in experiment [13] was inactive.
In the case of `O=C(O)c1ccc(O)cc1`, the Potency result in experiment [1], in [2], in experiment [3], in experiment [4], in experiment [5] and in experiment [20] was “inactive” throughout. The Potency entry in experiment [7], in experiment [8], in experiment [9], in experiment [11], in experiment [12] and in [14] was “inactive” each time. The Potency result in experiment [15] and in [16] was “inactive” each time. Moreover, in [13], the call was inactive.
As for `CN(C)C`, the Potency entry in [1], in experiment [2], in experiment [3], in [4], in experiment [5] and in experiment [6] was “inactive” each time. The Potency entry in [7], in experiment [8], in experiment [9], in [10], in experiment [11] and in experiment [19] was “inactive” throughout. Further, the Potency entry in experiment [12], in [14], in experiment [15] and in experiment [16] was “inactive” throughout. The outcome in [13] was inactive.
Take `c1ccc2c(c1)[nH]c1ccccc12`: the Potency entry in experiment [1], in experiment [2], in experiment [3], in experiment [5], in experiment [20] and in experiment [6] was “inactive” throughout. Moreover, the Potency result in experiment [7], in experiment [8], in experiment [9], in [10], in experiment [11] and in [19] was “inactive” in each case. Also, the Potency result in experiment [12], in [14] and in experiment [16] was “inactive” in each case. Besides, the Potency in experiment [17] is 8.49 µM (active) and 8.63 µM (active). In addition, the call in experiment [13] was inactive.
On to `Cc1ccc(S(=O)(=O)O)cc1C`, for which the Potency entry in [1], in experiment [2], in [3], in experiment [4], in [5] and in experiment [6] was “inactive” each time. Besides, the Potency entry in [7], in experiment [8], in experiment [9], in [10], in [11] and in experiment [19] was “inactive” each time. Also, the Potency entry in experiment [18], in experiment [12], in [14], in experiment [15] and in experiment [16] was “inactive” each time. Also, in experiment [13], the call was inactive.
